This passage reports inhibition results from ChEMBL document CHEMBL3433997, “St. Jude Leishmania screening dataset” (2016).

Broadly, the inhibition is the drop in the measured response relative to a control, in per cent.

Assay type in all cases: functional
Assay [1] concerns the target Solute carrier family 2, facilitated glucose transporter member 1 (Homo sapiens) (UniProt P11166). Kind of assay: ST_JUDE_LEISH: Cytotoxicity at 2uM final concentration against transgenic Leishmania Mexicana promastigotes LmGLUT1 that are glucose transport deficient and complemented with the human glucose transporter GLUT1. Activity is measured by DNA content using SYBR green in vitro.

Assay [2] has as its target Hexose transporter 1 (Plasmodium falciparum) (UniProt O97467). Kind of assay: ST_JUDE_LEISH: Cytotoxicity at 2uM final concentration against transgenic Leishmania Mexicana promastigotes LmPfHT that are glucose transport deficient and complemented with the Plasmodium falciparum hexose transporter. Activity is measured by DNA content using SYBR green in vitro.
Assay [3] concerns the target Glucose transporter (Leishmania mexicana) (UniProt O61059). Kind of assay: ST_JUDE_LEISH: Cytotoxicity at 2uM final concentration against transgenic Leishmania Mexicana promastigotes LmGT2 that are glucose transport deficient and complemented with the L. Mexicana glucose transporter 2. Activity is measured by DNA content using SYBR green in vitro.

Chain of Solute carrier family 2, facilitated glucose transporter member 1 (Homo sapiens) (P11166 whole entry): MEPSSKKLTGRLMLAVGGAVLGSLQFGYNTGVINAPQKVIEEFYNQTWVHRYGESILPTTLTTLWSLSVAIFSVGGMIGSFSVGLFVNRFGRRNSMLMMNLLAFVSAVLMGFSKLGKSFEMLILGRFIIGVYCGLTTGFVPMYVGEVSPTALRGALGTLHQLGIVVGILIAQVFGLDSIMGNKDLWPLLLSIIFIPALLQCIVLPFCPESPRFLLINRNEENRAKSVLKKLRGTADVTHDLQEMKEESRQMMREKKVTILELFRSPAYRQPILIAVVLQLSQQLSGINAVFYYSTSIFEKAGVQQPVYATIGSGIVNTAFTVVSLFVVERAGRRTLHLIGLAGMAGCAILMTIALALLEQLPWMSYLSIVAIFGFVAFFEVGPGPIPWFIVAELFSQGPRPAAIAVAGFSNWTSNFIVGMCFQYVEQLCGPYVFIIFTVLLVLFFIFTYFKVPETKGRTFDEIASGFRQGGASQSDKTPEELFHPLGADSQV

On to `Cc1ccc(NC(=O)Nc2ccc(Cl)c(C(F)(F)F)c2)cc1-c1ccc(C(=O)NCCN2CCOCC2)cc1`, for which the inhibition in assay [1] amounted to 8.1%; in assay [2], 5.32%; in assay [3], 5.24%.

Regarding `COc1ccc(NC(=O)[C@H](Cc2ccccc2)Nc2cc(C)nc(Nc3ccccc3)n2)cc1`, the figures for the inhibition in assay [1], in assay [2] and in assay [3] were 12.3%, 14.5% and 10.4%, respectively.

In the case of `Cc1cccc(C)c1CNc1nc(N2CCOCC2)cc2c(C)c(C)[nH]c12`, the inhibition was found to be 3.7% in assay [1], 3.43% in assay [2] and 4.38% in assay [3].

On to `C#CCNCc1ccc(-c2cccc(-c3nc4cccc(C)c4[nH]3)c2)cc1`, for which the inhibition came out at 6.77% in assay [1], 4.1% in assay [2] and 3.18% in assay [3].

In the case of `C=CCc1cc(SC)ccc1Oc1ccc(N)cc1`, the inhibition in assay [1] amounted to 1.84%; in assay [2] it was 2.06%; in assay [3] it was 1.08%.

`COc1ccc(NC(=O)[C@H](CC(C)C)Nc2cc(C)nc(Nc3ccccc3)n2)cc1`: the figures for the inhibition in assay [1], in assay [2] and in assay [3] were 19.2%, 15.8% and 14.9%, respectively.

For `CCCCCCOc1ccc(C(=O)N[C@H]2CCN(CCCCCNC(=O)/C=C/c3ccc(Cl)c(Cl)c3)C2)cc1`, the inhibition was 0.31% in assay [1], -0.9% in assay [2] and 1.12% in assay [3].

Regarding `CCCC(C)N(Cc1ccc(C(C)(C)C)cc1)C(=O)c1ccc(OC)cc1` (configuration not stated), the results for the inhibition in assay [1], in assay [2] and in assay [3] were 9.4%, 10.6% and 7.03%, respectively.

Consider `O=C(NCCCCN1CCC(c2ccc3c(c2OCCO)CCCC3)CC1)c1ccc2oc(-c3ccc(C(F)(F)F)cc3)cc2c1`, for which the inhibition in assay [1] stood at 1.2%; in assay [2], 2.49%; in assay [3], 2.18%.

Consider `CN1CCC(c2csc3ccc(NC(=O)Nc4ccc(-c5ccncc5)c5ccccc45)cc23)CC1`, for which the inhibition is -0.99% in assay [1], 0.65% in assay [2] and 2.4% in assay [3].

`CC(C)(C)c1ccc(CN2CCC(NC(=O)c3ccc(-c4cccc(C(F)(F)F)c4)s3)CC2)cc1`: the inhibition in assay [1] was 1.56%; in assay [2], -0.78%; in assay [3], -5.64%.

Take `FC(F)(F)c1ccc(-c2ccc(CNC3CCN(CCN4CCOCC4)CC3)cc2)cc1`: the inhibition in assay [1] is 1.09%; in assay [2], 0.81%; in assay [3], 3.26%.

As for `O=C(/C=C/c1ccc(Cl)c(Cl)c1)NCCCCCN1CCC(NC(=O)Nc2ccc(C(F)(F)F)cc2)CC1`, the inhibition in assay [1] was determined as 8.19%; in assay [2], 8.67%; in assay [3], 8.81%.

In the case of `COc1ccc(-c2csc(C(=O)NC3CCC(N4CCC(c5ccccc5C)CC4)CC3)c2)cc1` (configuration not stated), the inhibition in assay [1] stood at 3.25%; in assay [2], 4.24%; in assay [3] it was 3.51%.

On to `N#Cc1cccc(C(=O)Nc2cccc(-c3ccc(C(=O)Nc4cccnc4)cc3)c2)c1`, for which the inhibition amounted to 4.01% in assay [1], 2.59% in assay [2] and 1.36% in assay [3].

In the case of `COc1cc(N(Cc2ccccc2C)S(=O)(=O)Cc2ccccc2[N+](=O)[O-])c(OC)cc1Cl`, the inhibition is 3.26% in assay [1], 2.73% in assay [2] and 3.39% in assay [3].

With `O=C(NCCSCc1c(F)cccc1Cl)c1cnc2c(c1)nc(-c1c[nH]c(-c3ccccc3)n1)n2CCc1c[nH]cn1`, the inhibition in assay [1] was 2.77%; in assay [2], 2.22%; in assay [3], 0.97%.

On to `CN1CCN(CC2(Nc3nccc(NCCc4cn(C)c5ccccc45)n3)CCCCC2)CC1`, for which the inhibition was 0.99% in assay [1], 1.78% in assay [2] and -1.09% in assay [3].

On to `Nc1cccc(CNCc2cccc(-c3ccc(-c4nc5ccccc5[nH]4)s3)c2)c1`, for which the inhibition was found to be 7.77% in assay [1], 8.55% in assay [2] and 5.7% in assay [3].

Consider `CCOc1ccc2c(=NN=Cc3ccc(OC)c(OC)c3)cc(C)[nH]c2c1`, for which the inhibition in assay [1] was 4.95%; in assay [2], 3.84%; in assay [3], -0.04%.

`CNC(=O)c1cnc(Nc2ccc(OCC(O)CN(C)C)cc2)nc1Nc1cccc(Br)c1` (configuration not stated): the figures for the inhibition in assay [1], in assay [2] and in assay [3] were 11.4%, 11.1% and 9.84%, respectively.

On to `OCC1CCN(Cc2ccc(-c3cccc(-c4nc5ccccc5[nH]4)c3)cc2)CC1`, for which the inhibition in assay [1] was 1.15%; in assay [2], 1.08%; in assay [3], 3.83%.

With `CCCN(CCCCCCN(CCC)CCc1ccc(O)c(O)c1)CCc1ccc(O)cc1`, the inhibition in assay [1] turned out to be 9.55%; in assay [2] it was 12%; in assay [3], 10.8%.

As to `CCNc1cc(C(=O)N[C@@H](Cc2ccccc2)[C@H](O)CNC(C)C)cc(N2CC(c3ccccc3)CCS2(=O)=O)c1` (some centres not stated), the inhibition was found to be 2.23% in assay [1], 2.11% in assay [2] and 4.05% in assay [3].

On to `CCCCCC(=O)N1CCOC(CCN2CCC(c3ccccc3)CC2)(c2ccc(Cl)c(Cl)c2)C1` (configuration not stated), for which the figures for the inhibition in assay [1], in assay [2] and in assay [3] were 2.57%, 3.27% and 0.92%, respectively.

Regarding `COc1ccc(CNCCCCCNCc2ccc(Cl)c(Cl)c2)cc1Cl`, the results for the inhibition in assay [1], in assay [2] and in assay [3] were 3.98%, 3.58% and 1.38%, respectively.

As for `Nc1ccc2nc(C=Cc3ccccc3)[nH]c2c1`, the inhibition in assay [1] was 1.45%; in assay [2], 0.85%; in assay [3], 3.06%.

Regarding `CC(=O)N(C)C1CCN(Cc2cccc(-c3ccc(-c4nc5cc(C(F)(F)F)ccc5[nH]4)cc3)c2)C1` (configuration not stated), the inhibition in assay [1] is 2.39%; in assay [2], -4.29%; in assay [3], 3.1%.

For the compound `CCCCCCN1CCC(NCc2cccc([N+](=O)[O-])c2)CC1`, the results for the inhibition in assay [1], in assay [2] and in assay [3] were 3.72%, 5.68% and 4.96%, respectively.

As for `CC(=O)Nc1ncc(C(=O)Nc2cccc(-c3ccc(-c4nc5cc(F)ccc5[nH]4)cc3)c2)s1`, the values for the inhibition in assay [1], in assay [2] and in assay [3] were 4.02%, 1.84% and 2.62%, respectively.

For the compound `Oc1ccc(CCNc2nc(N/N=C/C=C/c3ccc(Cl)cc3)nc(N3CCNCC3)n2)cc1`, the inhibition worked out at 0.83% in assay [1], 1.74% in assay [2] and 0.91% in assay [3].

As for `COc1ccc(C2C(C(=O)Nc3ccccc3)=C(C)Nc3c(C(=O)Nc4ccccc4)cnn32)cc1` (configuration not stated), the results for the inhibition in assay [1], in assay [2] and in assay [3] were 2.83%, 0.21% and 0.09%, respectively.

In the case of `O=C(Nc1cccc(CCNCc2ccccc2)c1)Nc1cccc2ccccc12`, the inhibition in assay [1] stood at 10.3%; in assay [2], 11%; in assay [3], 10.9%.

For `O=C(C=Cc1ccc(Cl)c(Cl)c1)NCCCCCN1CCC(CCCNC(=O)c2sc3ccccc3c2Cl)CC1`, the inhibition in assay [1] is 2.7%; in assay [2], 0.72%; in assay [3] it was 1.61%.
